Test results as given in PubChem BioAssay (Tox21).
Where “and” joins values, the source holds several entries; their conditions need not be identical. Equal entries are not always repeated. Records with an inconclusive call do not appear. A call without a number means that no potency is given here. Calls of active or inactive are those of the source. Unless noted, calls come from the whole dose curve; as a rule, active = well fitted curve in the direction sought with a large enough effect in the repeat runs; inconclusive = weak or mixed curves; inactive = no such curve, though single readings can be large; an effect the other way counts as inactive or inconclusive.

What was measured:
[1] = target: Progesterone receptor (Homo sapiens) (UniProt P06401); assay: qHTS assay to identify small molecule agonists of the progesterone receptor (PR) signaling pathway (AID 1346784; calls by dose curve; note: nearly all actives have a fitted effect of over 30% in size)
Progesterone receptor (Homo sapiens), sequence (P06401 whole entry, looked up): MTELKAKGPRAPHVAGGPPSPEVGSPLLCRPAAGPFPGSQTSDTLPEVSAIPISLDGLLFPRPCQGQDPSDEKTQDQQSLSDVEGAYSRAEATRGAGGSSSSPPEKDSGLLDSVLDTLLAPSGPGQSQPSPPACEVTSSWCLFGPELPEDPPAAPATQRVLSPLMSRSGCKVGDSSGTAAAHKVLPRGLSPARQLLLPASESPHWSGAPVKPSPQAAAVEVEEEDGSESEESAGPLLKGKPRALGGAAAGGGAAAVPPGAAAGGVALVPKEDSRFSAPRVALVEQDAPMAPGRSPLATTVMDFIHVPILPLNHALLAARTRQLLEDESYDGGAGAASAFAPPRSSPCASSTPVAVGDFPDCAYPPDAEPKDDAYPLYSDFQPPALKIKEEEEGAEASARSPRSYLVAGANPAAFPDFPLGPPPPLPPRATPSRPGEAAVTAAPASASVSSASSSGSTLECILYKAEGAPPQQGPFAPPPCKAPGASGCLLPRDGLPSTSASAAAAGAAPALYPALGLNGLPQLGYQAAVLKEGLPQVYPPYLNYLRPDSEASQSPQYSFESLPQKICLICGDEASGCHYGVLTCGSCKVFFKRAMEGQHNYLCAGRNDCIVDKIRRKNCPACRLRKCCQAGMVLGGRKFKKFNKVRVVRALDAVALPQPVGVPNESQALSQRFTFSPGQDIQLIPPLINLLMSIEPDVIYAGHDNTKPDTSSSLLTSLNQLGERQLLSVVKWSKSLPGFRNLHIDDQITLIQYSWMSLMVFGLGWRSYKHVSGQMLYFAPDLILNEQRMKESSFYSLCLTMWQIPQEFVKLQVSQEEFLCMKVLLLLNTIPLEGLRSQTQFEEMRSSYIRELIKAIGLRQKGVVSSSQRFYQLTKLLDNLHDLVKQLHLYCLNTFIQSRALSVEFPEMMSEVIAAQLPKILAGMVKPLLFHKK
Summary of the method: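 Compounds were tested for PR agonism in HEK 293T cells bearing a beta-lactamase gene under UAS control. Treatment lasted 16 hr at 37C; signal came from fluorescence of a FRET substrate.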

[2] = target: Progesterone receptor (Homo sapiens) (UniProt P06401); assay: qHTS assay to identify small molecule antagonists of the progesterone receptor (PR) signaling pathway (AID 1346795; active = well fitted inhibition curve with a large enough effect in the signal ratio in the repeat runs, not every such curve was filed as active; the % refers to the signal ratio; note: potency is the fitted concentration of half-maximal effect)
Summary of the method: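 In HEK293T cells bearing the PR-UAS-bla reporter, compound effects on promegestone-driven (1 nM) beta-lactamase expression are assessed after 16 hr using a fluorescent FRET substrate incubated 2 hr at room temperature.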

[3] = qHTS assay to identify small molecule antagonists of the progesterone receptor (PR) signaling pathway - cell viability counter screen (AID 1346798); note: series mostly up to about 92 µM; nearly all actives have a fitted effect of over 50% in size
Summary of the method: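 Following a 4 hr attachment, PR-UAS-bla HEK293T cells in charcoal-stripped FBS medium were exposed to compounds with R5020 for 16 hr; CellTiter-Glo was added and luminescence read after 30 min at room temperature.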

[4] = qHTS assay to identify small molecule agonists of the progesterone receptor (PR) signaling pathway - cell viability counter screen (AID 1346799; calls by dose curve; note: nearly all actives have a fitted effect of over 45% in size)
Summary of the method: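 Here, 3,000 PR-UAS-bla HEK293T cells per well were treated with compounds for 16 hr after a 6 hr preincubation at 37C and 5% CO2; cell viability is the CellTiter-Glo luminescence signal.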

[5] = qHTS assay to identify small molecule antagonists of the TGF-beta/Smad signaling pathway - cell viability counter screen (AID 1346824); note: nearly all actives have a fitted effect of over 50% in size
Summary of the method: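 SBE-bla HEK 293T cells, incubated overnight, then compound plus 0.25 ng/mL TGF-beta1 (stock added) for 5 hr at 37 C. Viability was read in the same wells by CellTiter-Glo luminescence after 30 min at room temperature.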

[6] = qHTS assay to identify small molecule agonists of the TGF-beta/Smad signaling pathway - cell viability counter screen (AID 1346829); note: top concentration of the series differs between compounds; nearly all actives have a fitted effect of over 45% in size
Summary of the method: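 Compound-treated SBE-bla HEK 293T cells (5 hr, 37 C) were assessed for viability with CellTiter-Glo in parallel with the reporter read.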

[7] = qHTS assay to identify small molecule agonists of the TGF-beta/Smad signaling pathway (AID 1346859; active = well fitted activation curve with a large enough effect in the signal ratio in the repeat runs, not every such curve was filed as active; the % refers to the signal ratio; note: series mostly up to about 77 µM)
Summary of the method: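 Each well held 4,000 SBE-bla HEK 293T cells incubated overnight before compound addition; 5 hr later the cleavable FRET substrate went on for 2 hr at room temperature, and fluorescence was read at two emissions.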

[8] = target: Thyrotropin-releasing hormone receptor (Homo sapiens) (UniProt P34981); assay: qHTS assay to identify small molecule antagonists of the thyrotropin-releasing hormone receptor (TRHR) signaling pathway (AID 1346877; active = well fitted inhibition curve with a large enough effect in the repeat runs, not every such curve was filed as active; note: series mostly up to about 51 µM)
Thyrotropin-releasing hormone receptor (Homo sapiens), sequence (P34981 whole entry, looked up): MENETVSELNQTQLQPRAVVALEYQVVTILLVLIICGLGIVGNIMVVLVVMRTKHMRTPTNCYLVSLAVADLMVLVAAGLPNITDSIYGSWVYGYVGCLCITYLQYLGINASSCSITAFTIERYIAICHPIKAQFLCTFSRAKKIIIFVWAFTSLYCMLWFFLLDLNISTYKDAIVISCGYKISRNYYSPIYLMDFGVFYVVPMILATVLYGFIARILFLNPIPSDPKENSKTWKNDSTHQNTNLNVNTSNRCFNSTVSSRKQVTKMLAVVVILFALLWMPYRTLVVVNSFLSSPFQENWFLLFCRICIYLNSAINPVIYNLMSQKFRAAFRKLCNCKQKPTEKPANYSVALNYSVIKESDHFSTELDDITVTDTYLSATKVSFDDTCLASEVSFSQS
Summary of the method: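 Screening used HEK293 cells engineered with TRHR, with a brief 5 min room-temperature compound exposure preceding addition of TRH to 1 nM. The read-out was kinetic calcium-dye fluorescence, concentration-response from 15 doses in triplicate.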

[9] = Human pregnane X receptor (PXR) small molecule agonists, qHTS cell viability counter screen (AID 1346977); note: nearly all actives have a fitted effect of over 50% in size; note: potency is the fitted concentration of half-maximal effect
Summary of the method: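 Tox21 qHTS format; PXR-Luc HepG2, 2,000/well, charcoal-stripped FBS 5%. Cpd exposure 24hr. Read: CellTiter-Fluor fluorescence, multiplexed with luciferase.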

[10] = target: Thyrotropin-releasing hormone receptor (Homo sapiens) (UniProt P34981); assay: qHTS assay to identify small molecule agonists of the thyrotropin-releasing hormone receptor (TRHR) signaling pathway (AID 1346891; calls by dose curve; note: series mostly up to about 58 µM)
Summary of the method: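 Screening of agonists relied on calcium signalling in HEK293 cells expressing human TRHR: dye loading 2 h at 37 °C preceded compound addition and a 3-min fluorescence time course.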

With COc1ccc(OC)cc1 the Potency [1] was “inactive”, the Potency [2] was “inactive” and the outcome [3] was “inactive”. The outcome [4] was “inactive”, the outcome [5] was “inactive” and the outcome [6] was “inactive”. The outcome [7] was “inactive”, the outcome [8] was “inactive” and the Potency [9] was “inactive”.
In the case of O=C(O)/C=C/C(=O)O, the Potency [1] was “inactive”, the Potency [2] was “inactive” and the outcome [3] was “inactive”. For the same compound, the outcome [4] was “inactive”, the outcome [5] was “inactive” and the outcome [6] was “inactive”. For the same compound, the outcome [7] was “inactive”, the outcome [8] was “inactive” and the Potency [9] was “inactive”.
In the case of COc1ccc(C)cc1N, the Potency [1] was “inactive”, the Potency [2] was “inactive” and the outcome [3] was “inactive”. For the same compound, the outcome [4] was “inactive”, the outcome [5] was “inactive” and the outcome [6] was “inactive”. For the same compound, the outcome [7] was “inactive”, the outcome [8] was “inactive” and the Potency [9] was “inactive”.
In the case of Clc1ccccn1, the Potency [1] was “inactive”, the Potency [2] was “inactive” and the outcome [3] was “inactive”. For the same compound, the outcome [4] was “inactive”, the outcome [5] was “inactive” and the outcome [6] was “inactive”. The outcome [7] was “inactive”, the outcome [8] was “inactive” and the Potency [9] was “inactive”.
In the case of CCCCCC(=O)O, the Potency [1] was “inactive”, the Potency [2] was “inactive” and the outcome [3] was “inactive”. For the same compound, the outcome [4] was “inactive”, the outcome [5] was “inactive” and the outcome [6] was “inactive”. For the same compound, the outcome [7] was “inactive”, the outcome [8] was “inactive” and the Potency [9] was “inactive”.
In the case of CCCCCCCO, the Potency [1] was “inactive”, the Potency [2] was “inactive” and the outcome [3] was “inactive”. The outcome [4] was “inactive”, the outcome [5] was “inactive” and the outcome [6] was “inactive”. For the same compound, the outcome [7] was “inactive”, the outcome [8] was “inactive” and the Potency [9] was “inactive”.
For CCNC(=S)NCC, the Potency [1] was “inactive”, the Potency [2] was “inactive” and the outcome [3] was “inactive”. The outcome [4] was “inactive”, the outcome [5] was “inactive” and the outcome [6] was “inactive”. The outcome [7] was “inactive”, the outcome [8] was “inactive” and the outcome [10] was “inactive”. For the same compound, the Potency [9] was “inactive”.
In the case of NCCNCCN, the Potency [1] was “inactive”, the Potency [2] was “inactive” and the outcome [3] was “inactive”. The outcome [4] was “inactive”, the outcome [5] was “inactive” and the outcome [6] was “inactive”. The outcome [7] was “inactive”, the outcome [8] was “inactive” and the Potency [9] was “inactive”.
In the case of O=C(O)Cn1c(=O)n(Cc2ccc(Br)cc2F)c(=O)c2ccc(Cl)cc21, the Potency [1] was “inactive”, the Potency [2] was “inactive” and the outcome [3] was “inactive”. For the same compound, the outcome [4] was “inactive”, the outcome [5] was “inactive” and the outcome [6] was “inactive”. The outcome [7] was “inactive”, the outcome [8] was “inactive” and the Potency [9] was “inactive”.
In the case of CC(CCl)OP(=O)(OC(C)CCl)OC(C)CCl (configuration not stated), the Potency [1] was “inactive”, the Potency [2] was 54.6 µM (active) and the outcome [3] was “inactive”. The outcome [4] was “inactive”, the outcome [5] was “inactive” and the outcome [6] was “inactive”. For the same compound, the outcome [7] was “inactive”, the outcome [8] was “inactive” and the Potency [9] was “inactive”.
With CC(=O)CCC=C(C)C the Potency [1] was “inactive”, the Potency [2] was “inactive” and the outcome [3] was “inactive”. For the same compound, the outcome [4] was “inactive”, the outcome [5] was “inactive” and the outcome [6] was “inactive”. The outcome [7] was “inactive”, the outcome [8] was “inactive” and the Potency [9] was “inactive”.
For CSc1ccc(Cl)cc1, the Potency [1] was “inactive”, the Potency [2] was “inactive” and the outcome [3] was “inactive”. The outcome [4] was “inactive”, the outcome [5] was “inactive” and the outcome [6] was “inactive”. The outcome [7] was “inactive”, the outcome [8] was “inactive” and the Potency [9] was “inactive”.
With O=C1CCCC1 the Potency [1] was “inactive”, the Potency [2] was “inactive” and the outcome [3] was “inactive”. For the same compound, the outcome [4] was “inactive”, the outcome [5] was “inactive” and the outcome [6] was “inactive”. For the same compound, the outcome [7] was “inactive”, the outcome [8] was “inactive” and the Potency [9] was “inactive”.
For CC(=O)Oc1ccc(C)cc1, the Potency [1] was “inactive”, the Potency [2] was “inactive” and the outcome [3] was “inactive”. For the same compound, the outcome [4] was “inactive”, the outcome [5] was “inactive” and the outcome [6] was “inactive”. The outcome [7] was “inactive”, the outcome [8] was “inactive” and the outcome [10] was “inactive”. The Potency [9] was “inactive”.
In the case of O=S(=O)(O)c1ccccc1, the Potency [1] was “inactive”, the Potency [2] was “inactive” and the outcome [3] was “inactive”. For the same compound, the outcome [4] was “inactive”, the outcome [5] was “inactive” and the outcome [6] was “inactive”. The outcome [7] was “inactive”, the outcome [8] was “inactive” and the Potency [9] was “inactive”.
With OC1C(O)C(O)C(O)C(O)C1O (configuration not stated) the Potency [1] was “inactive”, the Potency [2] was “inactive” and the outcome [3] was “inactive”. For the same compound, the outcome [4] was “inactive”, the outcome [5] was “inactive” and the outcome [6] was “inactive”. The outcome [7] was “inactive”, the outcome [8] was “inactive” and the Potency [9] was “inactive”.
With CN(C)c1ccc(O)c2c1C[C@H]1C[C@H]3[C@H](N(C)C)C(=O)C(C(N)=O)=C(O)[C@@]3(O)C(=O)C1=C2O the Potency [1] was “inactive”, the Potency [2] was “inactive” and the outcome [3] was “inactive”. For the same compound, the outcome [4] was “inactive”, the outcome [5] was “inactive” and the outcome [6] was “inactive”. The outcome [7] was “inactive”, the outcome [8] was “inactive” and the Potency [9] was “inactive”.
With CN(C)CCOC(=O)COc1ccc(Cl)cc1 the Potency [1] was “inactive”, the Potency [2] was “inactive” and the outcome [3] was “inactive”. For the same compound, the outcome [4] was “inactive”, the outcome [5] was “inactive” and the outcome [6] was “inactive”. For the same compound, the outcome [7] was “inactive”, the outcome [8] was “inactive” and the Potency [9] was “inactive”.
With COc1cc(OC)c(C(=O)CCCN2CCCC2)c(OC)c1 the Potency [1] was “inactive”, the Potency [2] was “inactive” and the outcome [3] was “inactive”. The outcome [4] was “inactive”, the outcome [5] was “inactive” and the outcome [6] was “inactive”. For the same compound, the outcome [7] was “inactive”, the outcome [8] was “inactive” and the Potency [9] was “inactive”.
In the case of OCc1cccc(Oc2ccccc2)c1, the Potency [1] was “inactive”, the Potency [2] was 54.5 µM (active) and the outcome [3] was “inactive”. The outcome [4] was “inactive”, the outcome [5] was “inactive” and the outcome [6] was “inactive”. The outcome [7] was “inactive”, the outcome [8] was “inactive” and the Potency [9] was “inactive”.
With CC(=O)CC(C)(C)O the Potency [1] was “inactive”, the Potency [2] was “inactive” and the outcome [3] was “inactive”. The outcome [4] was “inactive”, the outcome [5] was “inactive” and the outcome [6] was “inactive”. The outcome [7] was “inactive”, the outcome [8] was “inactive” and the Potency [9] was “inactive”.
For CC(=O)OCc1ccccc1, the Potency [1] was “inactive”, the Potency [2] was “inactive” and the outcome [3] was “inactive”. For the same compound, the outcome [4] was “inactive”, the outcome [5] was “inactive” and the outcome [6] was “inactive”. For the same compound, the outcome [7] was “inactive”, the outcome [8] was “inactive” and the Potency [9] was “inactive”.
For CC(C)(Oc1ccc(CCNC(=O)c2ccc(Cl)cc2)cc1)C(=O)O, the Potency [1] was “inactive”, the Potency [2] was “inactive” and the outcome [3] was “inactive”. The outcome [4] was “inactive”, the outcome [5] was “inactive” and the outcome [6] was “inactive”. For the same compound, the outcome [7] was “inactive”, the outcome [8] was “inactive” and the Potency [9] was “inactive”.
With COc1ccc(N)c(C)c1 the Potency [1] was “inactive”, the Potency [2] was “inactive” and the outcome [3] was “inactive”. The outcome [4] was “inactive”, the outcome [5] was “inactive” and the outcome [6] was “inactive”. For the same compound, the outcome [7] was “inactive” and the Potency [9] was “inactive”.
In the case of O=S(=O)(O)c1ccc(N=Nc2c(O)ccc3cc(S(=O)(=O)O)ccc23)cc1, the Potency [1] was “inactive”, the Potency [2] was “inactive” and the outcome [3] was “inactive”. The outcome [4] was “inactive”, the outcome [5] was “inactive” and the outcome [6] was “inactive”. The outcome [7] was “inactive”, the outcome [8] was “inactive” and the Potency [9] was 39.8 µM (active) and 30.6 µM (active).
For COC(=O)c1cccnc1, the Potency [1] was “inactive”, the Potency [2] was “inactive” and the outcome [3] was “inactive”. For the same compound, the outcome [4] was “inactive”, the outcome [5] was “inactive” and the outcome [6] was “inactive”. The outcome [7] was “inactive” and the Potency [9] was “inactive”.
In the case of CC(C)CC(C)O (configuration not stated), the Potency [1] was “inactive”, the Potency [2] was “inactive” and the outcome [3] was “inactive”. The outcome [4] was “inactive”, the outcome [5] was “inactive” and the outcome [6] was “inactive”. For the same compound, the outcome [7] was “inactive” and the Potency [9] was “inactive”.
With C=CC(C)CCCC(C)(C)O (configuration not stated) the Potency [1] was “inactive”, the Potency [2] was “inactive” and the outcome [3] was “inactive”. For the same compound, the outcome [4] was “inactive”, the outcome [5] was “inactive” and the outcome [6] was “inactive”. The outcome [7] was “inactive” and the Potency [9] was “inactive”.
In the case of C[C@]12CC[C@@H]3c4ccc(O)cc4CC[C@H]3[C@@H]1C[C@@H](O)[C@@H]2O, the Potency [1] was “inactive”, the outcome [3] was “inactive” and the outcome [4] was “inactive”. For the same compound, the outcome [5] was “inactive”, the outcome [6] was “inactive” and the outcome [7] was “inactive”. The Potency [9] was “inactive”.
